KB-3-1 tox: kills parental KB-3-1 adenocarcinoma cells; 1.4% of 400,000 active; KB-3-1 viability, CellTiter-Glo ATP luminescence, 72 h; Potency, µM (titrated, usually from 46.1 µM), most hits filed as cytotoxic; further: nearly all actives have a fitted effect of over 60% in size
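Here the drug-naive KB-3-1 line serves as comparator for MDR sub-line selectivity; cells received compound titrations, 72 h at 37 °C, then CellTiter-Glo readout.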
DT40 TDP1 no CPT: qHTS for Inhibitors of human tyrosyl-DNA phosphodiesterase 1 (TDP1): qHTS in cells in absence of CPT | DT40 Tdp1-/- hTDP1 cells, no CPT, ATP luminescence, 48 h | Potency, µM (highest dose often 46.2 µM), for the others: at the highest dose activity change, negative = growth inhibition, hits mostly inhibitors | AID 686978, 2013 | 15% of 420,000 active; further: nearly all actives have a fitted effect of over 55% in size
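Cells were dispensed at 400 per well, compounds added by pin tool, plates incubated ≥48 hr at 37 °C, then CellTiter-Glo added for 30 min at room temperature before luminescence reading. Line: DT40 Tdp1-/- complemented with hTDP1; camptothecin omitted.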
HT1080 IDH1KD tx: HT-1080 IDH1 knockdown cell toxicity (counter line); 2% of 360,000 active; Potency, µM (titrated, usually from 46.1 µM), without a hit: at the highest dose activity, negative = toxicity, most hits filed as cytotoxic; HT-1080 IDH1 knockdown viability, ATP luminescence, 48 h;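 further: 0% = DMSO wells and -100% = cell-free medium wells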
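% activity derives from luminescence (CellTiter-Glo), normalised to DMSO and no-cell wells. HT-1080-IDH1KD cells, 750/well, had 48 h compound exposure at 37 °C.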
KB-V1 cytotox: kills drug-selected multidrug resistant KB-V1 cells; KB-V1 MDR cells viability, CellTiter-Glo, 72 h; Potency, µM (top dose mostly 46.1 µM), most hits filed as cytotoxic; 3.4% of 400,000 active; AID 1347076; further: nearly all actives have a fitted effect of over 60% in size
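Compound-treated KB-V1 multidrug-resistant cells, 72 h, 37 degrees C; viability by CellTiter-Glo. Fitted qHTS curves give the values.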
HT1080NT lethal: kills 2HG-producing HT-1080-NT fibrosarcoma cells. 1.6% of 360,000 active. HT-1080-NT fibrosarcoma viability, CellTiter-Glo ATP luminescence, 48 h. Potency, µM (doses to about 46.1 µM), inactives show at the top dose activity, negative = less viability, usual class: cytotoxic;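 further: NT is the 2HG producing partner of a matched IDH1 knockdown line; 0% = DMSO-treated cells and -100% = media-only wells without cells; nearly all actives have a fitted effect of over 55% in size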
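HT-1080-NT; 750 cells/well; 5% FBS RPMI; 48 h compound, 37 degrees C; CellTiter-Glo luminescence; curve fitting and curve-class assignment.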
DT40 TDP1 CPT: DT40-hTDP1 cell growth loss with CPT | chicken DT40 Tdp1-/-;hTDP1 cells + 20 nM CPT, ATP luminescence, 48 h | Potency, µM (titrated, usually from 46.2 µM), without a hit: top-dose activity change, negative = growth inhibition, most hits filed as inhibitors | 12% of 420,000 active | AID 686979; further: nearly all actives have a fitted effect of over 55% in size
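Chicken DT40 Tdp1-/- cells complemented with human TDP1, 400 cells/well, exposed to compounds plus 20 nM camptothecin for at least 48 h at 37 C; viability read as ATP content by CellTiter-Glo luminescence.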
* = called active by the depositor; i = inactive; ? = inconclusive; · = no result shown; [ ] = remark or other dose. In the library only some 19% were active in any assay of this set; here they are far more common. The call rests on the fitted dose curve; in most records, active means well fitted curve in the direction sought with a large enough effect; inconclusive means small, poorly fitted or top-dose-only effect, or another doubt; inactive means no such curve, though single readings can be large; an effect the other way counts as inactive or inconclusive. Unless noted, on the % scale 0 is the no-effect control and ±100 the full control effect; potency means the concentration at half of the fitted maximal effect.

SMILES	KB-3-1 tox	DT40 TDP1 no CPT	HT1080 IDH1KD tx	KB-V1 cytotox	HT1080NT lethal	DT40 TDP1 CPT
Cc1cccc(NC(=O)CSCC(=O)Nc2ccc(S(=O)(=O)N3CCCCC3)cc2)c1	i	-62.8%	-16.4%	i	-11.7%	?
COc1ccccc1-n1cc(C(=O)N2CCCC(CO)(Cc3ccccc3C)C2)cn1 (centres undefined)	i	?	-3.7%	?	-0.4%	?
Cc1cnc(CNc2cc(-c3ccccc3C)ncn2)cn1	·	-4.3%	·	·	·	1.0%
Cc1ccc(C)c(Nc2nnc(-n3nc(C)cc3C)c3ccccc23)c1	i	?	·	i	·	?
COc1ccc(OC)c(CNS(=O)(=O)c2ccc(-c3cc(C(F)(F)F)on3)s2)c1	·	8.2µM*	·	·	·	8.2µM*
c1ccc(-c2noc(-c3ccncc3)n2)nc1	?	?	?	i	11.2µM*	?
CC(C)c1ccc(NC(=O)C2Cc3c(-c4cccc(F)c4)ccnc3O2)cc1 (centres undefined)	?	9.2µM*	?	?	?	16.4µM*
COC(=O)c1c(SC)nc2ccccc2c1OCc1ccccc1C	i	13µM*	·	i	·	?
O=C(Nc1cc(F)ccc1F)c1cnn2c1NC(=C1CC1)C=C2C(F)F	i	?	·	?	·	?
Cc1cc(C)cc(N2C(=O)C=CC2=O)c1	?	0.82µM*	?	i	?	0.731µM*
CC(CCc1ccccc1)NC(=O)CSc1n[nH]c(-c2ccccc2)n1 (centres undefined)	i	20.6µM*	·	?	·	14.6µM*
c1ccc2sc(SCSc3nc4ccccc4s3)nc2c1	i	?	-23.5%	i	-0.6%	?
Cc1cccc(N(Cc2ccccc2)C(=O)CCl)c1	i	?	1.3µM*	?	1.46µM*	2.31µM*
Cc1cc(C)cc(N2C(=O)c3nccnc3C2=O)c1	i	-8.5%	9.3%	i	-3.7%	-1.3%
O=C(CN1CCCCC1)NCC(=O)Nc1ccc(F)c(F)c1F	i	-2.4%	-1.6%	i	0.0%	4.5%
O=S(=O)(c1ccc(Cl)cc1)N1CCCC1c1nc2ccccc2s1 (centres undefined)	?	-19.5%	-17.0%	i	2.7%	-23.3%
CCOc1ccc2c(c1)c1nnc(SCC(=O)N3CCC(C)CC3)nc1n2C	i	?	4.6%	?	0.4%	?
COC(=O)/C=C/c1cc(O)ccc1O	·	1.16µM*	·	·	·	0.731µM*
CCN(CC)S(=O)(=O)c1ccc(-c2nnc(SCC(=O)N3c4ccccc4CC3C)n2CC)cc1 (centres undefined)	i	20.6µM*	-2.0%	20.6µM*	0.0%	14.6µM*
Cc1ccc(SCC(=O)c2c(C)[nH]c3ccccc23)cc1	i	-8.6%	29.9%	i	28.9%	17.7%
Nc1c(C(=O)CSc2nnc(-c3ccccc3)o2)c(=O)[nH]c(=O)n1C1CC1	i	2.9%	5.9%	i	3.9%	?
Cc1cc2c(cc1C)N[C@]1(C[C@H]3CCCC(=O)N4CC[C@@H](C1)[C@@H]34)C(=NCc1ccccc1)N2	i	11.2µM*	·	i	·	11.2µM*
CCc1ccc(CNC(=O)COc2cc(=O)n(CC)c3ccccc23)cc1	?	25.9µM*	·	i	·	?
CN(C)c1ccc(/C=C2\c3ccccc3C(=O)N2c2ccccc2)cn1	?	-19.9%	4.2%	?	15.0%	9.2µM*
CS(=O)(=O)Nc1cccc(-c2cncnc2-n2ccnc2)c1	·	1.1%	·	·	·	4.6%
SMILES	KB-3-1 tox	DT40 TDP1 no CPT	HT1080 IDH1KD tx	KB-V1 cytotox	HT1080NT lethal	DT40 TDP1 CPT
COc1cc(C#Cc2c(-c3cncn3C)n(C)c3ccc(-c4ccc(CN5CCOCC5)cc4)cc23)cc(OC)c1	?	8.2µM*	?	?	?	5.8µM*
Cc1c(Cl)ccc2sc(N3CCN(C(=O)C4=COCCO4)CC3)nc12	i	?	-1.8%	i	-1.3%	?
Cc1ccc(C)c(Cn2c(=O)c3c(nc4n3CCN4c3ccccc3)n(C)c2=O)c1	·	2.0%	·	·	·	9.7%
CNC(=O)COc1coc(CN2CCN(c3ccccc3F)CC2)cc1=O	i	29.1%	5.5%	i	9.9%	2.9%
O=C(CN1CCOCC1)Nc1ccc(S(=O)(=O)N2CCCCCC2)cc1	i	-16.0%	-0.6%	i	-1.9%[9.24 µM]	-28.4%
CCN(CC)S(=O)(=O)c1ccc(OCCNS(C)(=O)=O)cc1	i	16.4µM*	-9.6%	i	0.5%	6.51µM*
COc1ccc(C(=O)NCc2ccccc2)cc1S(=O)(=O)N1CCCc2ccccc21	i	?	-18.8%	i	-5.7%	15.8µM*
Cc1nn(-c2ccccc2)c2c1C1(C(=O)N(C(C)C)c3ccccc31)C(C#N)=C(N)O2 (centres undefined)	i	16.4µM*	-1.1%	?	-17.8%	9.2µM*
CCOC(=O)c1cccc(NC(=O)CCc2nc3cccnc3n2-c2ccccc2)c1	i	-28.2%	·	?	·	-26.7%
CCc1cccc(C)c1NC(=O)CSc1nc2ccccc2nc1Cc1ccccc1	·	16.4µM*	·	·	·	?
CCC(=O)NC(=S)Nc1ccc(NC(=O)c2ccc(C)c([N+](=O)[O-])c2)cc1	?	8.2µM*	-22.2%	i	-4.4%	?
CC1(C(=O)N/N=C/c2ccccc2)CC1(Cl)Cl (centres undefined)	i	-15.8%	5.4%	?	1.2%	-3.9%
COc1cccc(Nc2ncc3nc(-c4ccccc4)c(=O)n(C)c3n2)c1	·	2.3%	·	·	·	?
CCOC(=O)c1scc(-c2ccc(C)cc2)c1S(=O)(=O)Nc1ccc(OC)c(Cl)c1	i	14.6µM*	·	i	·	16.4µM*

Screening data as filed in PubChem BioAssay.
